# Data taken from PubChem BioAssay (NCATS).
# Records with an inconclusive call do not appear. Where a call stands in place of a potency, no number is given. Calls of active or inactive are those of the source. The call rests on the fitted dose curve; in most records, active means well fitted inhibition curve with a large enough effect; inconclusive means small, poorly fitted or top-dose-only effect; inactive means flat fitted curve, though single readings scatter.
# Target: Calcium and integrin-binding protein 1 (Homo sapiens) (UniProt Q99828)
# Sequence (Q99828 whole entry, looked up): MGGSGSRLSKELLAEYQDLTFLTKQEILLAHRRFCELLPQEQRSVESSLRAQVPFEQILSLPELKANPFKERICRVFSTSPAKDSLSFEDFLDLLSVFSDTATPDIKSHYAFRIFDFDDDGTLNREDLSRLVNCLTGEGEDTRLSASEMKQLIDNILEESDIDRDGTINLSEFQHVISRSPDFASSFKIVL
# Assay: Primary qHTS for Identification of Calcium Integrin Binding Protein 1 (CIB1) Competitor (AID 1508620); further: top concentration of the series differs between compounds
# Details: CIB1-GST / FITC-alphaIIb peptide fluorescence polarization; series mostly up to 57.7 µM
# In short: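 Fluorescence polarization competition: GST-tagged CIB1 (1 uM final) preincubated with compound 15 min at room temperature, then FITC-labelled alphaIIb peptide (100 nM final) added. After 15 min at room temperature, polarization read at Ex 480/Em 540.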
row,Structure (SMILES),Potency
1,CC1(C)CC[C@]2(C(=O)O)CC[C@]3(C)C(=CCC4[C@@]5(C)CCC(O[C@@H]6OC[C@H](O)[C@H](O)[C@H]6O[C@@H]6O[C@H](CO)[C@@H](O)[C@H](O)[C@H]6O)[C@@](C)(CO)C5CC[C@]43C)[C@@H]2C1 (some centres not stated),inactive
2,COC(=O)[C@]12C(=O)C(C)=C(O)[C@@]1(C)C(C)=CC1[C@@]34CC[C@@H](OC(C)=O)C(C)(C)C3[C@H](C[C@]12C)OC4=O (some centres not stated),inactive
3,C=C1CCC2C(C)(CO[C@@H]3O[C@H](CO)[C@@H](O)[C@H](O)[C@H]3O)C(O)CCC2(C)C1C(=O)CC1=CCOC1=O (some centres not stated),inactive
4,CC1(C)CCC(C)(C)c2cc([C@@H](O)C(=O)Nc3ccc(C(=O)O)cc3F)ccc21,inactive
5,C=C1CCC2C(OC(=O)C2(O)COC(C)=O)C2C(=C)C(O)CC12 (configuration not stated),inactive
6,C=C(C)C1CC2(CO)C(=CC1=O)CCC(O)C2C (configuration not stated),inactive
7,C=CC1C(O[C@@H]2O[C@H](CO)[C@@H](O)[C@H](O)[C@H]2O)OC=C(C(=O)OC)C1Cc1nccc2c1[nH]c1ccccc12 (some centres not stated),inactive
8,Cc1cc(Nc2ncc(Cl)c(Nc3ccccc3S(=O)(=O)C(C)C)n2)c(OC(C)C)cc1C1CCNCC1,inactive
9,OCC1OC(Oc2cc(O)c3c(c2)OC(c2ccc(O)cc2)C(O)C3)C(O)C1O (configuration not stated),inactive
10,COC(=O)CC1(O)C(=O)Nc2ccccc21 (configuration not stated),inactive
11,CC(=O)OC1C(O)CC(O[C@@H]2O[C@H](CO)[C@@H](O)[C@H](O)[C@H]2O)C2CCC3C(=O)OC(c4ccoc4)CC3(C)C21 (some centres not stated),inactive
12,COc1ccc(C(OC2OC(CO)C(O)C(O)C2O)C(C)O)cc1 (configuration not stated),inactive
